Each structure is given as a SMILES string. Where “and” joins values, the source holds several entries; their conditions need not be identical. Identical values can stand only once. Inconclusive results are not listed. Unmarked numbers belong to inactive results. Calls of active or inactive are those of the source. Unless noted, calls come from the whole dose curve; as a rule, active = well fitted curve in the direction sought with a large enough effect; inconclusive = small, poorly fitted or top-dose-only effect, or another doubt; inactive = no such curve, though single readings can be large; an effect the other way counts as inactive or inconclusive.

Data on eleven compounds can be found in PubChem BioAssay (NCATS).

The nature of assay [1]: Cell Viability - BJ (AID 421; calls by dose curve;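 note: potency is the fitted concentration of half-maximal effect; cells exposed to compound for 40 hours at 37 °C before readout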). Conditions: BJ fibroblast viability, qHTS. The method, boiled down: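 Cytotoxicity as drop in intracellular ATP (CellTiter-Glo, 20 min RT) after 40 hr compound exposure of BJ fibroblasts at 37 °C. Titrations scaled between DMSO and 100 uM tamoxifen, Hill-fitted for AC50.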
(qHTS replaces the single test concentration by a dilution series.)

Assay [2] in a line: Cell Viability - Hek293 (AID 427;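 active = compounds whose dose-response curve shows a full or clear partial loss of cell viability, called from curve shape rather than a numeric limit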;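 note: potency is the fitted concentration of half-maximal effect; cells exposed to compound for 40 hours at 37 °C before reading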). Conditions: qHTS. The gist of the method: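 Luminescent ATP content (CellTiter-Glo, 20 min at room temperature) was measured after a 40 hr, 37 °C compound exposure of HEK293 cells. AC50 values came from Hill-equation fits of qHTS concentration-response data normalized to DMSO and 100 uM tamoxifen.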
Assay [3] can be described thus: Cell Viability - HepG2 (AID 433; calls by dose curve;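 note: potency is the fitted concentration of half-maximal effect; potency for ATP loss meaning cytotoxicity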). The note with it: qHTS. The gist of the method:
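HepG2 cells, 1500 per well, treated 40 hr at 37 °C in complete medium; viability from intracellular ATP by CellTiter-Glo luminescence. Normalized to DMSO and 100 uM tamoxifen; AC50 from Hill fit of qHTS concentration-response.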

Assay [4] is described as follows: Cell Viability - MRC5 (AID 434; calls by dose curve;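 note: potency is the fitted concentration of half-maximal effect; potency reflects cytotoxicity seen as loss of intracellular ATP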). The note with it: MRC5 lung fibroblast viability, qHTS. The method, boiled down:
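MRC5 normal human lung fibroblasts (1500/well) were treated with compounds for 40 hr at 37 °C in complete medium, and viable cells were measured as intracellular ATP by CellTiter-Glo luminescence. AC50 came from Hill fits, normalized to DMSO and 100 uM tamoxifen.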

Assay [5] is described as follows: Cell Viability - N2a (AID 540).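 For activity change, negative = cytotoxicity: plate controls were DMSO alone for no effect and tamoxifen control for full effect.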 Note: nearly all actives have a fitted effect of over 45% in size. Note: potency is the fitted concentration of half-maximal effect. Conditions: N2a mouse neuroblastoma cell viability; activity change, negative = cytotoxicity: at 92.2 µM (top of the series). The gist of the method:
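Mouse neuroblastoma N2a cells, 1500/well, exposed to compounds 40 h at 37 °C in complete medium. Viability measured as cellular ATP by CellTiter-Glo luminescence; AC50 from Hill fits of concentration-response.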

Assay [6] in a line: Cell Viability - NIH 3T3 (AID 541).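 For activity change, negative = cytotoxicity: plate controls were DMSO alone for no effect and tamoxifen positive control for full effect.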 Note: nearly all actives have a fitted effect of over 25% in size. Note: potency is the fitted concentration of half-maximal effect. Conditions: NIH 3T3 cell viability, qHTS; activity change, negative = cytotoxicity: at 92.2 µM (top of the series). The gist of the method:
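Mouse NIH 3T3 fibroblasts, 1000 cells/well, rested 5 hr at 37 °C, then exposed to compound for 40 hr at 37 °C in complete medium. Viability read as intracellular ATP by CellTiter-Glo luminescence; AC50 from Hill-equation fits of concentration-response data.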

A short description of assay [7]: Cell Viability - HUV-EC-C (AID 542). For activity change, negative = cytotoxicity: % is set by controls: 0 for no effect and ±100 for the full control effect. Note: nearly all actives have a fitted effect of over 35% in size. Note: potency is the fitted concentration of half-maximal effect. The method, boiled down:
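HUV-EC-C human vascular endothelial cells, 1000/well, exposed to compound for 40 hr at 37 °C in complete medium. Intracellular ATP was read by CellTiter-Glo luminescence. AC50 came from Hill-equation fits of concentration-response data.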

Assay [8] is described as follows: Cell Viability - H-4-II-E (AID 543). Note: nearly all actives have a fitted effect of over 35% in size. Note: potency is the fitted concentration of half-maximal effect. The gist of the method:
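Rat hepatoma H-4-II-E cells, 1500 per well, treated 40 h at 37 °C in complete medium. Cellular ATP read by CellTiter-Glo luminescence; AC50 from Hill fits of concentration-response.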

Assay [9] in a line: Cell Viability - SH-SY5Y (AID 544). Note: nearly all actives have a fitted effect of over 55% in size. Note: potency is the fitted concentration of half-maximal effect. The gist of the method:
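SH-SY5Y human neuroblastoma cells (1500/well) incubated 5 h, then compound-treated 40 h at 37 °C in complete medium. Viability read as intracellular ATP by CellTiter-Glo luminescence after 20 min; AC50 from Hill-equation fits of qHTS concentration-response.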

Assay [10] is described as follows: Cell Viability - Renal Proximal Tubule (AID 545).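 For activity change, negative = cytotoxicity: 0% = DMSO only and -100% = 100 µM tamoxifen.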 Note: nearly all actives have a fitted effect of over 40% in size. Note: potency is the fitted concentration of half-maximal effect. Conditions: renal proximal tubule cells viability; activity change, negative = cytotoxicity: at 91.7 µM (top of the series). The gist of the method: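 Rat renal proximal tubule primary cells, 1000/well, exposed to compounds for 40 hr at 37 °C in complete medium; cellular ATP read by CellTiter-Glo luminescence. AC50 from concentration-response fitted with standard Hill equation.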

The nature of assay [11]: Cell Viability - Jurkat (AID 426;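 active = dose-dependent loss of cell ATP signal giving a full or clear fitted curve, ranked by lower potency value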; note: potency is the fitted concentration of half-maximal effect). Conditions: qHTS. The method, boiled down:
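Jurkat (Clone E6-1) cells, 5000/well in complete medium, exposed to compounds for 40 hr at 37C; intracellular ATP measured by CellTiter-Glo luminescence after 20 min at room temperature. AC50 from Hill fits.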

Assay [12] in a line: Cell Viability - SK-N-SH (AID 435; calls by dose curve;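 note: potency is the fitted concentration of half-maximal effect; compound exposure lasted 40 h at 37 °C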). Conditions: SK-N-SH neuroblastoma cell viability qHTS. The method, boiled down:
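SK-N-SH neuroblastoma cells (1500/well) treated 40 h at 37 °C in complete medium; viability read as cellular ATP by CellTiter-Glo luminescence. Normalized to DMSO and 100 uM tamoxifen; AC50 from Hill fits of qHTS concentration-response.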

The target in assay [13] is Mitogen-activated protein kinase 10 (Mus musculus) (UniProt Q61831). In words: JNK3 AlphaScreen Assay (AID 530; active = well fitted curve in either direction with a large enough effect, not every such curve was filed as active;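 note: kinase came from lysate of stimulated human HepG2 cells; signal reports phosphorylation of biotinylated GST-cJun 1-79 at Ser73 with 10 µM ATP; % is set by controls: 0 for no effect and ±100 for the full control effect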). The method, boiled down: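 Inhibitors reduce antibody binding to phosphorylated biotin-cJun, lowering AlphaScreen luminescence. Lysates from HepG2 cells pre-activated by IL-1beta plus TNF-alpha supplied JNK3; compounds were titrated.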
A general note: Alpha assays give light when donor and acceptor beads are brought close together.

As to `Oc1cc(Cl)c(Cl)cc1Cl`, the Potency was > 92 µM in assay [1]; > 92 µM in assay [2]; > 92 µM in assay [3]; > 92 µM in assay [4]; 25.1 µM (active) in assay [5]. Further, the Potency entry in [6], in [7], in assay [8], in [9] and in assay [10] was “inactive” throughout.
Take `O=C(O)C(Cl)(Cl)Cl`: the Potency in assay [1], in assay [11], in assay [2], in assay [3], in [4] and in [12] was > 92 µM each time. In addition, the outcome in [13] was inactive. For the same compound, the Potency entry in assay [5], in assay [6], in assay [7], in assay [8], in [9] and in [10] was “inactive” each time.
In the case of `O=[N+]([O-])c1ccc(F)c([N+](=O)[O-])c1`, the Potency in assay [1] was 59.9 µM (active); in [11], 8.96 µM (active); in assay [3] it was 46.1 µM (active); in assay [4], > 92 µM; in [12] it was 45.7 µM (active); in [9], 25.1 µM (active). The activity change, negative = cytotoxicity in assay [6] was -151% (active). For the same compound, the Potency entry in [7] was “inactive”.
As to `C[C@H]1CCC[C@H](O)CCCCCc2cc(O)cc(O)c2C(=O)O1`, the Potency in assay [1], in [11], in [3] and in [4] was > 92 µM in each case. Besides, the Potency result in assay [5], in [7], in assay [8] and in assay [10] was “inactive” throughout. Further, the activity change, negative = cytotoxicity in assay [6] is -108% (active).
`CCCCCCCCOC(=O)c1ccccc1C(=O)OCCCCCCCC`: the Potency in assay [1], in assay [2], in assay [3], in assay [4] and in [12] was > 92 µM each time. The compound was classed as inactive in assay [13]. In addition, the Potency result in assay [5], in assay [6], in assay [7], in assay [8], in [9] and in assay [10] was “inactive” each time.
Take `S=C=S`: the Potency in [1], in assay [11], in assay [2], in assay [3], in assay [4] and in [12] was > 92 µM each time. For the same compound, the compound was called inactive in [13]. For the same compound, the Potency entry in assay [5], in [6], in [7], in [8], in assay [9] and in assay [10] was “inactive” each time.
As for `C[C@H]1CC[C@@H]2[C@@H](C)[C@H]3[C@H](C[C@H]4[C@@H]5CC=C6CC(O[C@@H]7O[C@H](CO)[C@H](O)[C@H](O[C@@H]8O[C@H](CO)[C@@H](O)[C@H](O)[C@H]8O)[C@H]7O[C@H]7O[C@@H](C)[C@H](O)[C@@H](O)[C@H]7O)CC[C@]6(C)[C@H]5CC[C@]34C)N2C1` (stereo partly drawn), the Potency is 35 µM (active) in assay [1]; 32.5 µM (active) in assay [11]; 39.3 µM (active) in assay [2]; 23.7 µM (active) in [3]; 45 µM (active) in assay [4]; 24.8 µM (active) in assay [12]. Further, the Potency in assay [5], in assay [6], in assay [7], in assay [8] and in [9] was 31.6 µM (active) in each case. The compound was classed as inactive in assay [13]. Besides, the activity change, negative = cytotoxicity in assay [10] is -101% (active).
Take `COc1ccc2c(c1OC)C(=O)OC2C1c2cc3c(cc2CCN1C)OCO3` (stereo not drawn): the Potency in [1], in assay [11], in assay [2], in assay [3], in assay [4] and in assay [12] was > 92 µM in each case. Also, the Potency result in assay [5], in assay [6], in assay [7], in assay [8], in assay [9] and in [10] was “inactive” each time.
Regarding `O=[N+]([O-])c1ccccc1`, the Potency in [1], in assay [11], in assay [2], in assay [3], in assay [4] and in assay [12] was > 92 µM each time. In addition, the compound was classed as inactive in [13]. The Potency result in [5], in assay [6], in assay [7], in assay [8], in assay [9] and in assay [10] was “inactive” each time.
With `[Cl-].[Cl-].[Hg+2]`, the Potency in assay [1] was 29.4 µM (active); in assay [11] it was 25.3 µM (active); in assay [2], 19.4 µM (active); in [4], 33.4 µM (active); in [12] it was 16 µM (active); in [5], 31.6 µM (active). The Potency in [6] was 15.8 µM (active); in [7] it was 10 µM (active); in assay [8], 20 µM (active); in assay [9], 0.158 µM (active); in assay [10] it was 316 nM (active). Also, the compound was called inactive in assay [13].
Take `[O]=[Cr](=[O])([OH])[O][Cr](=[O])(=[O])[OH]`: the Potency was 19.5 µM (active) and 13.4 µM (active) and 4.66 µM (active) in [1]; 1.88 µM (active) and 3.05 µM (active) and 549 nM (active) in [11]; 30.9 µM (active) and 31.8 µM (active) and 19.2 µM (active) in assay [2]; 12.2 µM (active) and 14.7 µM (active) and 7.52 µM (active) in assay [3]; 4.16 µM (active) and 11.5 µM (active) and 9.77 µM (active) in assay [4]; 19.2 µM (active) and 17.1 µM (active) and 3.88 µM (active) in [12]. In addition, the Potency is 39.8 µM (active) and 25.1 µM (active) in assay [5]; 15.8 µM (active) in [6]; 3.98 µM (active) and 20 µM (active) and 5.01 µM (active) in assay [7]; 316 nM (active) and 15.8 µM (active) and 3.98 µM (active) in assay [9]; 2.51 µM (active) and 7.94 µM (active) and 501 nM (active) in assay [10]. The activity change, negative = cytotoxicity is -124% (active) in [5]; -141% (active) and -151% (active) in assay [6].
